We go through 40 sequences from publication PMC7862700, “An all-to-all approach to the identification of sequence-specific readers for epigenetic DNA modifications on cytosine”.

For one test, the target named is T1, ELK4 (Homo sapiens, UniProt P28324-2 1-405).
T1 sequence: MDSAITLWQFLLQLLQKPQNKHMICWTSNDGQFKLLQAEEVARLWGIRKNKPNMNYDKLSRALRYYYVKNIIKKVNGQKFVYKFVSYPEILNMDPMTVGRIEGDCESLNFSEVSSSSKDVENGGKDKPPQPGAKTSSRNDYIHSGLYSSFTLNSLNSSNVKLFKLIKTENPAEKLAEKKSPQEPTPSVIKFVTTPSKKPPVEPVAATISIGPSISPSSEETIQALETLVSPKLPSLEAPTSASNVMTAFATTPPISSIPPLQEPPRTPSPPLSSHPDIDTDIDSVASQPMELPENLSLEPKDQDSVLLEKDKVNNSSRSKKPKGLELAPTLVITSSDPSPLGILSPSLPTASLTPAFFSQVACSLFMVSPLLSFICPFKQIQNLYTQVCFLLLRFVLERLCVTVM
Kind of test: DAPPL (digital affinity profiling via proximity ligation, sequencing); 10 mM Tris-HCl pH 7.5, 50 mM NaCl, 1 mM DTT, 4% glycerol, room temperature, 30 min; GST-TFs on glutathione beads, 16-mer random dsDNA library, 0.1% formaldehyde crosslink after washing; high values mean tight binding. The conditions noted are these: protein: recombinant; tags: N-terminal GST; dsDNA, one strand shown. The method, boiled down: (§1)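 Human transcription factors fused to GST were expressed in yeast, captured on glutathione beads, given DNA barcodes and pooled with a GST-only negative control. Pools were incubated with 200 nmole of a 16-mer random double-stranded DNA library in Tris/NaCl/DTT/glycerol buffer at room temperature for 30 min. They were then washed, crosslinked with 0.1% formaldehyde, proximity-ligated (BsaI/T4 ligase, 1 h, 37 °C), PCR-amplified and sequenced on an Illumina NextSeq500. Binding signal is each 6-mer's read frequency for a factor divided by its frequency for the GST control.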
Consider ACGGAT, for which the binding signal was 1.12 fold enrichment (6-mer frequency, TF over GST control).

In the case of ATCGCC, the binding signal is 1.28 fold enrichment (6-mer frequency, TF over GST control).

Regarding TCTCGG, the binding signal is 1.38 fold enrichment (6-mer frequency, TF over GST control).

As for TCTTAT, the binding signal is 1.3 fold enrichment (6-mer frequency, TF over GST control).

In the case of CTACAT, the binding signal was 1.33 fold enrichment (6-mer frequency, TF over GST control).

Consider TAGATG, for which the binding signal is 1.3 fold enrichment (6-mer frequency, TF over GST control).

In the case of TCCCCC, the binding signal was 1.57 fold enrichment (6-mer frequency, TF over GST control).

Take AAAATG: the binding signal is 1.27 fold enrichment (6-mer frequency, TF over GST control).

As for TCACTG, the binding signal was 1.14 fold enrichment (6-mer frequency, TF over GST control).

Take GTTCTG: the binding signal is 1.3 fold enrichment (6-mer frequency, TF over GST control).

As to CCTTTC, the binding signal was 1.64 fold enrichment (6-mer frequency, TF over GST control).

For CAATTA, the binding signal was 1.05 fold enrichment (6-mer frequency, TF over GST control).

As for CAAGAT, the binding signal was 1.11 fold enrichment (6-mer frequency, TF over GST control).

For GCTCAC, the binding signal was 1.53 fold enrichment (6-mer frequency, TF over GST control).

With TTTGTA, the binding signal was 1.75 fold enrichment (6-mer frequency, TF over GST control).

Take TTTTGG: the binding signal was 1.45 fold enrichment (6-mer frequency, TF over GST control).

In the case of ATGGAT, the binding signal is 1.14 fold enrichment (6-mer frequency, TF over GST control).

As for GAACAA, the binding signal is 1.16 fold enrichment (6-mer frequency, TF over GST control).

In the case of TCACTT, the binding signal was 1.74 fold enrichment (6-mer frequency, TF over GST control).

Consider GCCTAA, for which the binding signal is 1.25 fold enrichment (6-mer frequency, TF over GST control).

Turning to CCTGAT, the binding signal is 1.5 fold enrichment (6-mer frequency, TF over GST control).

As for AATACC, the binding signal is 1.11 fold enrichment (6-mer frequency, TF over GST control).

In the case of ATTATA, the binding signal is 1.29 fold enrichment (6-mer frequency, TF over GST control).

Take GATCCT: the binding signal is 1.24 fold enrichment (6-mer frequency, TF over GST control).

As for ATCTGC, the binding signal was 1.5 fold enrichment (6-mer frequency, TF over GST control).

As for ATACCT, the binding signal is 1.1 fold enrichment (6-mer frequency, TF over GST control).

On to TGTTTC, for which the binding signal was 1.55 fold enrichment (6-mer frequency, TF over GST control).

Turning to TATGCT, the binding signal was 1.4 fold enrichment (6-mer frequency, TF over GST control).

Take TGGCTT: the binding signal was 1.23 fold enrichment (6-mer frequency, TF over GST control).

For the sequence CTGATT, the binding signal is 1.09 fold enrichment (6-mer frequency, TF over GST control).

Regarding ACTCCG, the binding signal is 1.4 fold enrichment (6-mer frequency, TF over GST control).

Regarding GTTGCT, the binding signal is 1.33 fold enrichment (6-mer frequency, TF over GST control).

On to TAATAC, for which the binding signal is 1.04 fold enrichment (6-mer frequency, TF over GST control).

As to TCTCAG, the binding signal was 1.34 fold enrichment (6-mer frequency, TF over GST control).

For the sequence TAAAAT, the binding signal is 1.2 fold enrichment (6-mer frequency, TF over GST control).

With TGCGCT, the binding signal was 1.46 fold enrichment (6-mer frequency, TF over GST control).

Consider CCACTA, for which the binding signal was 1.06 fold enrichment (6-mer frequency, TF over GST control).

For TTCGCT, the binding signal is 1.29 fold enrichment (6-mer frequency, TF over GST control).

Take CCGCAT: the binding signal was 1.31 fold enrichment (6-mer frequency, TF over GST control).

Turning to ATCTCG, the binding signal is 1.42 fold enrichment (6-mer frequency, TF over GST control).

The target of another test is T2, ETV2 (Homo sapiens, UniProt O00321 1-342).
T2 sequence: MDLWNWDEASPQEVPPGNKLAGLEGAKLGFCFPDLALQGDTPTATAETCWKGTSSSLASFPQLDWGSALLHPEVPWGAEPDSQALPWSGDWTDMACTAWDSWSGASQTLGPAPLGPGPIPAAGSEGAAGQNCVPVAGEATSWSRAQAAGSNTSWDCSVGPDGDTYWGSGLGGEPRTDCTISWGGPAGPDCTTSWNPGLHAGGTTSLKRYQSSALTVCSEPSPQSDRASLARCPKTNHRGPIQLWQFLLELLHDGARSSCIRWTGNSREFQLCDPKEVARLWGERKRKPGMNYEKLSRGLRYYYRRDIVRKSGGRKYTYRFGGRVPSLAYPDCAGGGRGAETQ
The description is as above. The conditions noted are these: protein: recombinant; tags: N-terminal GST; dsDNA, one strand shown. An outline of the steps: as §1
On to ACGGAT, for which the binding signal was 1.2 fold enrichment (6-mer frequency, TF over GST control).

As to ATCGCC, the binding signal is 1.2 fold enrichment (6-mer frequency, TF over GST control).

TCTCGG: the binding signal is 1.48 fold enrichment (6-mer frequency, TF over GST control).

Turning to TCTTAT, the binding signal is 1.22 fold enrichment (6-mer frequency, TF over GST control).

As to CTACAT, the binding signal was 1.31 fold enrichment (6-mer frequency, TF over GST control).

As to TAGATG, the binding signal was 1.37 fold enrichment (6-mer frequency, TF over GST control).

TCCCCC: the binding signal is 1.53 fold enrichment (6-mer frequency, TF over GST control).

On to AAAATG, for which the binding signal is 1.31 fold enrichment (6-mer frequency, TF over GST control).

Regarding TCACTG, the binding signal was 1.15 fold enrichment (6-mer frequency, TF over GST control).

Take GTTCTG: the binding signal is 1.09 fold enrichment (6-mer frequency, TF over GST control).

For the sequence CCTTTC, the binding signal is 1.56 fold enrichment (6-mer frequency, TF over GST control).

Consider CAATTA, for which the binding signal is 1.03 fold enrichment (6-mer frequency, TF over GST control).

Turning to CAAGAT, the binding signal was 1.09 fold enrichment (6-mer frequency, TF over GST control).

Turning to GCTCAC, the binding signal is 1.63 fold enrichment (6-mer frequency, TF over GST control).

In the case of TTTGTA, the binding signal was 1.53 fold enrichment (6-mer frequency, TF over GST control).

In the case of TTTTGG, the binding signal was 1.6 fold enrichment (6-mer frequency, TF over GST control).

With ATGGAT, the binding signal was 1.06 fold enrichment (6-mer frequency, TF over GST control).

Turning to GAACAA, the binding signal is 1.28 fold enrichment (6-mer frequency, TF over GST control).

Take TCACTT: the binding signal is 1.72 fold enrichment (6-mer frequency, TF over GST control).

On to GCCTAA, for which the binding signal is 1.19 fold enrichment (6-mer frequency, TF over GST control).

As to CCTGAT, the binding signal is 1.55 fold enrichment (6-mer frequency, TF over GST control).

For AATACC, the binding signal was 1.17 fold enrichment (6-mer frequency, TF over GST control).

With ATTATA, the binding signal was 1.42 fold enrichment (6-mer frequency, TF over GST control).

On to GATCCT, for which the binding signal is 1.43 fold enrichment (6-mer frequency, TF over GST control).

As to ATCTGC, the binding signal was 1.44 fold enrichment (6-mer frequency, TF over GST control).

With ATACCT, the binding signal was 1.09 fold enrichment (6-mer frequency, TF over GST control).

Take TGTTTC: the binding signal was 1.69 fold enrichment (6-mer frequency, TF over GST control).

In the case of TATGCT, the binding signal was 1.3 fold enrichment (6-mer frequency, TF over GST control).

As for TGGCTT, the binding signal was 1.3 fold enrichment (6-mer frequency, TF over GST control).

For the sequence CTGATT, the binding signal is 1.21 fold enrichment (6-mer frequency, TF over GST control).

On to ACTCCG, for which the binding signal was 1.4 fold enrichment (6-mer frequency, TF over GST control).

For the sequence GTTGCT, the binding signal was 1.26 fold enrichment (6-mer frequency, TF over GST control).

Turning to TAATAC, the binding signal is 1.16 fold enrichment (6-mer frequency, TF over GST control).

Take TCTCAG: the binding signal was 1.37 fold enrichment (6-mer frequency, TF over GST control).

As for TAAAAT, the binding signal is 1.34 fold enrichment (6-mer frequency, TF over GST control).

As for TGCGCT, the binding signal is 1.35 fold enrichment (6-mer frequency, TF over GST control).

CCACTA: the binding signal is 1.14 fold enrichment (6-mer frequency, TF over GST control).

As for TTCGCT, the binding signal was 1.49 fold enrichment (6-mer frequency, TF over GST control).

For CCGCAT, the binding signal was 1.52 fold enrichment (6-mer frequency, TF over GST control).

With ATCTCG, the binding signal was 1.51 fold enrichment (6-mer frequency, TF over GST control).

For a further test, the target named is T3, ELF3 (Homo sapiens, UniProt P78545 1-371).
T3 sequence: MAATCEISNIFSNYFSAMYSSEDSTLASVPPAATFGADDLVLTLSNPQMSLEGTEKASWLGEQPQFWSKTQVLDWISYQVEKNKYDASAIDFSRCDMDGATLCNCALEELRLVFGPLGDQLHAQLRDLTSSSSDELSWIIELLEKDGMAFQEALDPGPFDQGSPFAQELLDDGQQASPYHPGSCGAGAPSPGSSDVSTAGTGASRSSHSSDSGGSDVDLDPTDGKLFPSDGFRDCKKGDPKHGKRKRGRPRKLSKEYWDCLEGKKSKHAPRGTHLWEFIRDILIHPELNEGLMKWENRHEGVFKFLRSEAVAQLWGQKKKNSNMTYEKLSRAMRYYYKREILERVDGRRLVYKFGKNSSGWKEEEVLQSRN
Described as above. The note with it: protein: recombinant; tags: N-terminal GST; dsDNA, one strand shown. An outline of the steps:
as §1
Regarding ACGGAT, the binding signal was 1.3 fold enrichment (6-mer frequency, TF over GST control).

On to ATCGCC, for which the binding signal is 1.12 fold enrichment (6-mer frequency, TF over GST control).

On to TCTCGG, for which the binding signal is 1.33 fold enrichment (6-mer frequency, TF over GST control).

For the sequence TCTTAT, the binding signal is 1.36 fold enrichment (6-mer frequency, TF over GST control).

CTACAT: the binding signal is 1.28 fold enrichment (6-mer frequency, TF over GST control).

Take TAGATG: the binding signal was 1.32 fold enrichment (6-mer frequency, TF over GST control).

On to TCCCCC, for which the binding signal is 1.42 fold enrichment (6-mer frequency, TF over GST control).

For AAAATG, the binding signal is 1.32 fold enrichment (6-mer frequency, TF over GST control).

Regarding TCACTG, the binding signal was 1.48 fold enrichment (6-mer frequency, TF over GST control).

GTTCTG: the binding signal was 1.12 fold enrichment (6-mer frequency, TF over GST control).

On to CCTTTC, for which the binding signal is 1.42 fold enrichment (6-mer frequency, TF over GST control).

As for CAATTA, the binding signal was 1.22 fold enrichment (6-mer frequency, TF over GST control).

As for CAAGAT, the binding signal is 1.06 fold enrichment (6-mer frequency, TF over GST control).

As for GCTCAC, the binding signal is 1.49 fold enrichment (6-mer frequency, TF over GST control).

As to TTTGTA, the binding signal was 1.61 fold enrichment (6-mer frequency, TF over GST control).

As for TTTTGG, the binding signal was 1.44 fold enrichment (6-mer frequency, TF over GST control).

For ATGGAT, the binding signal is 1.09 fold enrichment (6-mer frequency, TF over GST control).

In the case of GAACAA, the binding signal is 1.22 fold enrichment (6-mer frequency, TF over GST control).

Turning to TCACTT, the binding signal was 1.62 fold enrichment (6-mer frequency, TF over GST control).

Consider GCCTAA, for which the binding signal was 1.35 fold enrichment (6-mer frequency, TF over GST control).
